From PubChem BioAssay
Compounds with a hit are over-represented: about 2.3% of the library has one in this group of screens.
CHT inh = inhibitors of human choline transporter CHT. High affinity choline transporter 1 (Homo sapiens), Q9GZV3. CHT-expressing cells, membrane potential dye, choline response; hits give low values. B-score at 10 µM. hit rate 0.86% among 310,000. AID 488975, 2010;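 active means B-score over 3 SD under the library average, and starting fluorescence ratio not unusually high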;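 further: choline stimulus applied at its EC90 after an EC20 pre-addition; B-score computed on integrated fluorescence ratio after choline addition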
ANO1 block = TMEM16A chloride channel inhibitors, primary screen, cell-based, HTS. Anoctamin-1 (Mus musculus), Q8BHY3. HEK293 TMEM16A/YFP iodide influx fluorescence, ionomycin. normalized B-score (activity score, 25-100; higher = stronger inhibition) at 10 µM. hit rate 1.2% among 310,000;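 active means ratio plate-corrected score three or more library SD toward inhibition, starting fluorescence score within five deviations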;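 further: score derived from kinetic fluorescence span divided by baseline fluorescence per well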
Target sequence (Q8BHY3 whole entry, looked up): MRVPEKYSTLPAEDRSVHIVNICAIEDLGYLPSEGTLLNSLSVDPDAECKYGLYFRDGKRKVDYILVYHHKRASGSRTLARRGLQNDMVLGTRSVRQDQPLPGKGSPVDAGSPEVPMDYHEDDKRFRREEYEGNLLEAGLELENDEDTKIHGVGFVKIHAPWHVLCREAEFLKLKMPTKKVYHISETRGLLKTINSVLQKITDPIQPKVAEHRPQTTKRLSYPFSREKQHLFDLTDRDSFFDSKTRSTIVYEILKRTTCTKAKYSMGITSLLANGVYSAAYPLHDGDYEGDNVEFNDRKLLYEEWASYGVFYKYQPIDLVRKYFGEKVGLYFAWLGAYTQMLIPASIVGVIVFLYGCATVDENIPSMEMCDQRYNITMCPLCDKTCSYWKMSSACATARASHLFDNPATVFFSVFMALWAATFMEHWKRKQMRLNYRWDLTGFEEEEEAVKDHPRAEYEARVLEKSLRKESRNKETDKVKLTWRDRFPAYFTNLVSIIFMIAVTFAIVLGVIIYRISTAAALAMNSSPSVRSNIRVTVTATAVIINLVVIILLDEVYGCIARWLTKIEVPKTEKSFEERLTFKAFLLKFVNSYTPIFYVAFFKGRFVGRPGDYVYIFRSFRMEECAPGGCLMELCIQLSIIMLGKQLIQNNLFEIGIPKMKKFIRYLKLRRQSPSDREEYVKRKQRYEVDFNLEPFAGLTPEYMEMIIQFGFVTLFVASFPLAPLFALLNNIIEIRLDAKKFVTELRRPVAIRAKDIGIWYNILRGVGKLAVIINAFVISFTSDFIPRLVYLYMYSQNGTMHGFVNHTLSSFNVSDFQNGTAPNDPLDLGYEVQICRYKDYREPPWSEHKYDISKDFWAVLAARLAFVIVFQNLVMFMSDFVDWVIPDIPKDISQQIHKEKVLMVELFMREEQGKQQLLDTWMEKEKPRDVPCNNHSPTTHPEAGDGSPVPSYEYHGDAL
CHT PAM = CHT positive allosteric modulators, primary screen, cell-based, membrane potential dye, choline EC20; High affinity choline transporter 1 (Homo sapiens), Q9GZV3; CHT-expressing cells; hits give high values; LV-AA mutant CHT in HEK293 cells; B-score at 10 µM; hit rate 0.49% among 310,000; AID 488977, 2010;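 active means initial fluorescence not abnormally high and integrated response B-score, plate-corrected, over 3 SD above library mean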
TMEM16A act = TMEM16A chloride channel activators or potentiators, primary screen, cell-based, HTS. HEK293 TMEM16A/YFP-H148Q/I152L, iodide quench fluorescence; hits give low values. B-score at 10 µM. hit rate 0.3% among 340,000;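 active means fluorescence-ratio B-score plate-corrected deviation score at least 3 library SD below zero, with starting fluorescence score within 5 deviations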;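 further: channel opened by trigger with iodide after compound preincubation; score built on the fluorescence ratio of max minus min over baseline; more negative score means more quench and so TMEM16A activation or potentiation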
CHT act confirm = CHT activators, confirmation, cell-based, membrane potential dye, duplicate; CHT-expressing cells, membrane potential dye fluorescence (FDSS); % of choline EC20–EC90 response window; HEK293 expressing CHT LV-AA mutant; choline added at its EC20; hit rate 91% among 2,500; activation, % at 10 µM; shares compounds with CHT PAM;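 active means primary screen active, with duplicate mean activation above negative control mean plus 3 SD, cut at about 11% in these data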
HEK293 MP dye = membrane potential response in parental HEK293 cells, counter-screen for CHT activator project, cell-based, membrane potential dye. membrane potential dye fluorescence (FDSS); measured after EC20 choline addition. hit rate 62% among 2,500. ratio readout change at 10 µM, hits read low. shares compounds with CHT PAM;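 active means duplicate-averaged ratio beyond 3 SD from buffer wells, up or down, though filed actives are nearly all decreases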
TMEM16A reconf = TMEM16A chloride channel inhibitors, confirmation, cell-based, re-confirmation. AID 652189, 2013. HEK293 TMEM16A/YFP-H148Q, iodide quench fluorescence; ionomycin added to raise cell calcium. inhibition, % at 10 µM. hit rate 39% among 2,300. shares compounds with ANO1 block;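 active means mean duplicate percent inhibition, scaled so buffer wells are 0 and the reference blocker 100, over three buffer SD above buffer mean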
HEK293 Ca mobil = calcium mobilization in TMEM16A/YFP HEK293 cells, confirmation, counter-screen for TMEM16A inhibitor project; shares compounds with ANO1 block; calcium response (% of ionomycin), % at 10 µM; hit rate 2% among 2,300; Fluo4 calcium mobilization; AID 652231, 2013;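 active means duplicate-averaged calcium signal over 20% of the ionomycin maximum, relative to buffer baseline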;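 further: each well's signal is peak minus trough fluorescence divided by its pre-addition baseline; 0% = buffer wells and 100% = ionomycin wells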
Parental YFP cnt = iodide YFP quench changes in parental YFP-HEK293, counter-screen for TMEM16A inhibitor project, cell-based; 2,300 tested, under 10 active; ionomycin; shares compounds with ANO1 block; AID 652233, 2013; YFP ratio F(max-min)/F0 at 10 µM;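 active means yellow fluorescent protein signal ratio exceeding the buffer control mean by over 5 SD of those controls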;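 further: ratio is mean of duplicate wells from kinetic YFP trace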
ClC-1 inh = ClC-1 chloride channel inhibition, selectivity assay for TMEM16A inhibitor project, cell-based, voltage-dependent ClC-1. CHO ClC-1-YFP, iodide influx fluorescence quench; iodide control reads 0, buffer control 100. 2,300 tested, under 10 active. ratio percent, % at 10 µM. shares compounds with ANO1 block;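 active means duplicate-mean ratio percent above the mean of iodide-only control wells, which defines zero, plus 5 of their SD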;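 further: higher percent means stronger block of ClC-1 iodide influx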
* hit, by the source's call; i = inactive; / = no result given.

SMILES	CHT inh	ANO1 block	CHT PAM	TMEM16A act	TMEM16A reconf	HEK293 Ca mobil	Parental YFP cnt	ClC-1 inh	others
CC[n+]1c(/C=C/N(C)c2ccccc2)sc2ccc(Cl)cc21	i	i	i	i	/	/	/	/	CHT act confirm=15*;HEK293 MP dye=-39*
CC(=O)c1cn(Cc2ccccc2C#N)c2ccccc12	i	25*	i	i	i	i	-0.98	-20
CCOC(=O)C(O)(c1ccc(NC(=S)NC(=O)c2ccc(Cl)cc2Cl)c(C)c1)C(F)(F)F (stereo unspecified)	i	25*	i	i	54%*	i	-0.82	-6
CCc1ccc2nc(N3CCC(C(=O)N4CCC5(CC4)OCCO5)CC3)sc2c1	i	100*	i	i	i	21%*	-1.1	6
CN(C)c1cc[n+](CC(O)C[n+]2ccc(N(C)C)cc2)cc1	i	i	7.7*	i	/	/	/	/	CHT act confirm=35*;HEK293 MP dye=-71*
CC=C(CC)C1(CC)C(=O)NC(=S)NC1=O	/	/	/	i	/	/	/	/
O=C(CCN1CC1)OCCOC(=O)CCN1CC1	/	/	/	i	/	/	/	/
CC1=C(N2CC2)C(=O)C(CO)=C(N2CC2)C1=O	/	/	/	i	/	/	/	/
CN(C)c1nc(-c2ccccc2)[n+](C)s1	i	i	i	i	/	/	/	/	CHT act confirm=26*;HEK293 MP dye=-49*
Cc1sc2ccccc2c1CC1=NCCN1	i	i	7.8*	i	/	/	/	/	CHT act confirm=46*;HEK293 MP dye=-50*
CC(CC(C)(C)N1CC1)=NO	/	/	/	i	/	/	/	/
COc1cccc(NP2(=O)OCC(C)([N+](=O)[O-])CO2)c1 (stereo unspecified)	/	/	/	i	/	/	/	/
CN(C)c1ccc(/C=C/c2cc[n+](C)c3ccccc23)cc1	/	/	/	i	/	/	/	/
O=C(c1ccc(C(F)(F)F)cc1)C1CCCN(Cc2ccncc2)C1 (stereo unspecified)	i	25*	i	i	i	i	-1.1	-10
CN(C)c1ccc(/C=C/C=C/c2sc3ccccc3[n+]2C)cc1	i	i	i	i	/	/	/	/
CCc1nc2ccc(Br)cc2c(=O)n1-c1ccccc1C(F)(F)F	i	i	i	i	/	/	/	/
Cc1cccc(N=C2c3cc([N+](=O)[O-])ccc3-c3c2cc([N+](=O)[O-])cc3[N+](=O)[O-])c1	/	/	/	i	/	/	/	/
CN1CCN(c2ccc([N+](=O)[O-])c(NCC3CCCO3)c2)CC1 (stereo unspecified)	i	i	6.3*	i	/	/	/	/	CHT act confirm=52*;HEK293 MP dye=-51*
C[C@]12CCC3C(C(=O)C[C@H]4C[C@@H](O)CC[C@]34C)C1CCC2=O (stereo partly specified)	/	/	/	i	/	/	/	/
CSc1nc(N2CCN(C)CC2)c2ccccc2n1	i	i	6.3*	i	/	/	/	/	CHT act confirm=47*;HEK293 MP dye=-68*
Cc1cc(N2CCN(C)CC2)nc2ccccc12	i	i	7*	i	/	/	/	/	CHT act confirm=49*;HEK293 MP dye=-51*
CN1CCN(c2ccc([N+](=O)[O-])c(NCc3ccco3)c2)CC1	i	i	i	i	/	/	/	/
O=P(O)(O)CN1CCNCCN(CP(=O)(O)O)CCNCC1	/	/	/	i	/	/	/	/
CC(C)OC(=O)c1c(N)n(CC2CCCO2)c2nc3ccccc3nc12 (stereo unspecified)	i	i	i	i	/	/	/	/
